Compound activity as filed in PubChem BioAssay.
KB-3-1 tox: KB-3-1 parental cell cytotoxicity | KB-3-1 viability, CellTiter-Glo ATP luminescence, 72 h | Potency, µM (series often up to 46.1 µM), actives largely listed as cytotoxic | 400,000 tested, 1.4% active; further: nearly all actives have a fitted effect of over 60% in size
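Cells are dispensed, compounds pinned in, plates held at 37 °C for 72 h, then CellTiter-Glo is added and luminescence read after 10 minutes. Cell line: parental KB-3-1 in phenol-red-free DMEM, 10% FBS.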
HT1080-NT tox: kills 2HG-producing HT-1080-NT fibrosarcoma cells; HT-1080-NT fibrosarcoma viability, CellTiter-Glo ATP luminescence, 48 h; AID 686970; 360,000 tested, 1.6% active; Potency, µM (doses to about 46.1 µM), for inactives: top-dose activity, negative = less viability, hits mostly cytotoxic;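 further: NT is the 2HG producing partner of a matched IDH1 knockdown line; 0% = DMSO-treated cells and -100% = media-only wells without cells; nearly all actives have a fitted effect of over 55% in size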
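Luminescent CellTiter-Glo readout after 48 hours of compound exposure at 37 degrees C defined viability of HT-1080-NT cells. Activity was normalized to DMSO wells and cell-free media wells; concentration-response curves were fitted and assigned curve classes.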
TDP1 cell noCPT: qHTS for Inhibitors of human tyrosyl-DNA phosphodiesterase 1 (TDP1): qHTS in cells in absence of CPT | Potency, µM (highest dose often 46.2 µM), inactives show top-dose activity change, negative = growth inhibition, hits mostly inhibitors | DT40 Tdp1-/- hTDP1 cells, no CPT, ATP luminescence, 48 h | 420,000 tested, 15% active | AID 686978, 2013; further: nearly all actives have a fitted effect of over 55% in size
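Readout: luminescence from CellTiter-Glo after 30 min in the dark at RT. Cells: DT40 Tdp1-/- with stable hTDP1, 400/well. Exposure: compounds alone, ≥48 hr, 37 °C.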
KB-V1 MDR tox: KB-V1 MDR subline cytotoxicity; KB-V1 MDR cells viability, CellTiter-Glo, 72 h; Potency, µM (titrated, usually from 46.1 µM), actives largely listed as cytotoxic; 400,000 tested, 3.4% active; AID 1347076; further: nearly all actives have a fitted effect of over 60% in size
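Following 72 h at 37 degrees C with compound, KB-V1 cell viability was read by CellTiter-Glo luminescence, medium being phenol-red-free DMEM plus 10% FBS; concentration-response parameters came from normalized, curve-fitted qHTS data.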
HT1080 IDH1KD tx: kills HT-1080 cells with IDH1 knockdown; HT-1080 IDH1 knockdown viability, ATP luminescence, 48 h; Potency, µM (series often up to 46.1 µM), inactives show at the highest dose activity, negative = toxicity, most hits filed as cytotoxic; 360,000 tested, 2% active;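 further: 0% = DMSO wells and -100% = cell-free medium wells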
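HT-1080-IDH1KD cells (IDH1 knocked down), 750/well in RPMI with 5% FBS, treated with compound 48 h at 37 degrees C. Viability by CellTiter-Glo luminescence, normalised to DMSO and no-cell wells; concentration-response curves classed.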
TDP1 cell CPT: growth inhibition of DT40 Tdp1-/-;hTDP1 cells with camptothecin (screen for TDP1 inhibitors). chicken DT40 Tdp1-/-;hTDP1 cells + 20 nM CPT, ATP luminescence, 48 h. Potency, µM (highest dose often 46.2 µM), for inactives: top-dose activity change, negative = growth inhibition, usual class: inhibitors. 420,000 tested, 12% active. AID 686979; further: nearly all actives have a fitted effect of over 55% in size
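Chicken DT40 Tdp1-/- cells stably complemented with human TDP1 were seeded at 400 cells/well in medium containing 20 nM camptothecin, exposed to pin-transferred compounds, and grown at 37 °C for at least 48 hr. Viability was read as ATP luminescence.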
The depositor's hits bear a star; i = inactive; ? = inconclusive; . = no result shown; [ ] = dose if it differs, or a comment. The list is not random: actives were taken first. Their share in the collection is about 19%. The call rests on the fitted dose curve; in most records, active means well fitted curve in the direction sought with a large enough effect; inconclusive means small, poorly fitted or top-dose-only effect, or another doubt; inactive means no such curve, though single readings can be large; an effect the other way counts as inactive or inconclusive. Unless noted, on the % scale 0 is the no-effect control and ±100 the full control effect; potency means the concentration at half of the fitted maximal effect.

SMILES | KB-3-1 tox | HT1080-NT tox | TDP1 cell noCPT | KB-V1 MDR tox | HT1080 IDH1KD tx | TDP1 cell CPT
O=S1(=O)C[C@H](N2CCN(CCO)CC2)[C@@H](COCc2ccccc2)N1 | i | 7.8% | 14.0% | i | 11.3% | 11.0%
CCCOc1cc(N(CC)CC)ccc1/C=C(/C#N)c1nc2ccc(C)cc2[nH]1 | i | -11.8% | 13µM* | ? | ? | 20.6µM*
CC(=O)c1ccc(OCC(=O)OCc2cc(-c3ccco3)on2)cc1 | i | 1.4% | -2.4% | i | 6.6% | -29.2%
CC(=O)Oc1[nH]c(=O)c2cccc3c2c1CCC3 | i | -12.3% | 29.1µM* | i | 2.3% | ?
CC(=O)NC(c1ccccc1)c1nc(-c2ccc(C)c(C)c2)cs1 (configuration not stated) | i | ? | 18.4µM* | i | ? | 16.4µM*
C[C@H](O)[C@@H]1CN2CCc3c([nH]c4ccccc34)[C@@H]2C[C@@H]1N(C)C(=O)Nc1cccc2ccccc12 | i | -26.8% | ? | i | -21.9% | ?
S=c1nc[nH]c2c1cnn2-c1ccccc1 | ? | 16.7% | 5.2% | 8.2µM* | 0.4% | -5.6%
O=C(Cn1c(=O)c2cccn2c2ccc(F)cc21)N1CCN(c2ccccc2F)CC1 | . | . | -20.1% | . | . | -18.8%
COc1ccc(C(=O)N(CCc2ccccc2)Cc2ccccc2)cc1S(=O)(=O)N1CCOCC1 | i | -1.7% | 16.4µM* | i | 0.7% | 23.1µM*
Cc1ccc2ccc3cccnc3c2n1 | 11.6µM* | -5.4% | 1.03µM* | ? | -19.0% | 0.92µM*
CC(NC(=O)c1ccco1)C(=O)NC(C)c1cc(F)c(Cl)cc1Cl (configuration not stated) | i | -7.2% | 13.0% | i | 0.1% | 0.7%
COc1ccc(N2CCN(CCCNC(=O)CN3C(=O)COc4ccccc43)CC2)cc1 | i | 4.4% | -3.6% | i | -1.1% | ?
COc1ccc(CCNc2nc(SCc3ccccc3Cl)nc3ccccc23)cc1OC | . | . | 4.61µM* | . | . | 8.2µM*
NNc1nnnc2c1sc1nc(N3CCOCC3)c3c(c12)CCCC3 | i | -3.9% | ? | i | 5.8% | ?
Nc1cc(=O)nc2cn[nH]n12 | i | 3.5% | 4.3% | i | 11.3% | 9.5%
CC(C)(C)C1CCN2CCC[C@](c3ccccc3)(C1)[C@@]21CO1 (some centres not stated) | i | 2.3% | ? | ? | 0.9% | ?
COc1ccc(NC(=O)CC2SC(=Nc3ccccc3)NC2=O)cc1 (configuration not stated) | i | -3.2% | ? | i | -1.6% | ?
Cc1cc(C)cc(-n2c(C)nc3cc(C(=O)NCc4ccc(F)cc4)ccc32)c1 | i | . | 14.6µM* | i | . | ?
Cc1ccc(-n2c(=O)c3c(c4cc(C)ccc4n3C)n(CC(=O)c3ccc(Cl)cc3)c2=O)cc1 | i | . | -17.2% | i | . | -4.3%
CCn1c(SCC(=O)N2CCc3ccccc3C2)nc2sc(C)c(C)c2c1=O | i | 9.6% | 20.6µM* | i | 3.9% | ?
CC(=C/C(=O)O)/C=C/c1ccc(Cl)o1 | i | 7.9% | -15.4% | i | 9.3% | -24.4%
COC(=O)c1cc(Br)ccc1N(Cc1cc(OC)cc(OC)c1)S(C)(=O)=O | i | -5.5% | 15.8µM* | ? | -17.2% | ?
COc1ccc2c(c1)CC(C(=O)Nc1c(C)cc(C)cc1C)CO2 (configuration not stated) | i | . | ? | i | . | ?
O=C(Cn1nc2c(cc1=O)CCCC2)NCc1ccc(Cl)cc1 | . | . | 18.4µM* | . | . | 16.4µM*
CCCCc1ccc(NC(=O)c2cc(-c3ccc(C)c(F)c3)on2)cc1 | i | . | -8.1% | i | . | -3.0%
SMILES | KB-3-1 tox | HT1080-NT tox | TDP1 cell noCPT | KB-V1 MDR tox | HT1080 IDH1KD tx | TDP1 cell CPT
CCCCNc1nc2ccccc2nc1Cl | i | 12.1% | -24.6% | i | -5.7% | -5.8%
CCOC(=O)Cn1nnc2c(sc3nc4c(c(-c5ccc(Cl)cc5)c32)CCC4)c1=O | ? | 6.0% | 16.4µM* | ? | 4.9% | ?
CCOC(=O)[C@H]1[C@H]2COc3ccc(Br)cc3[C@@H]2N2C(=O)CN(Cc3ccccc3)C(=O)[C@@]12C | i | 0.0% | 25.9µM* | i | 4.8% | ?
COc1cccc2c1Oc1ncccc1N(C(=O)Nc1cccc(Cl)c1)C2 | i | . | ? | i | . | ?
O=C(NCCCN1CCCCC1)c1[nH]c2ccccc2c1Sc1ccc(Cl)cc1 | i | . | 20.6µM* | i | . | 20.6µM*
COc1ccc(NC(=O)c2cc(-c3cc(Cl)ccc3O)n[nH]2)c(OC)c1 | i | -21.7% | -37.3% | i | ? | -7.4%
COc1cccc(-n2c(SCc3cccc(C)c3)nc3c([nH]c4ccccc43)c2=O)c1 | i | . | ? | i | . | ?
CCC(C)Sc1ccc([C@@H]2[C@H]3C(=O)N(C)C(=O)[C@H]3[C@]3(C(=O)OC)CCCN23)cc1 (some centres not stated) | i | 21.2% | 14.6µM* | i | 0.1% | ?
O=C1C(=Cc2cccc(Cl)c2)Cc2ccccc21 | i | 1.0% | ? | i | 21.5% | ?
OC1c2c(F)cccc2N=C2CCCCN21 (configuration not stated) | i | 12.1% | ? | i | 7.2% | 8.2µM*
C=CCOc1ccc(C2C(C#N)=C(N)N(Nc3ccccc3)C3=C2C(=O)CCC3)cc1OC (configuration not stated) | ? | ? | 16.4µM* | i | ? | ?
CCOc1ccccc1CNC(=O)c1cc2c(=O)n(Cc3ccccc3)ccc2nc1C | i | . | 16.4µM* | i | . | 18.4µM*
O=c1ccc2ccccc2c2ccccc12 | 8.2µM* | 8.2µM* | 2.59µM* | ? | 5.8µM* | 2.91µM*
CC(=O)N1CCc2cc(Br)cc(S(=O)(=O)CCC(=O)NCc3ccc(F)cc3)c21 | i | . | ? | i | . | -5.7%
NC(=O)c1cccc(-c2ccnc3c2CC(C(=O)Nc2ccccc2)O3)c1 (configuration not stated) | i | 9.8% | -9.8% | i | 2.1% | -14.6%
O=C(NCC(c1cccnc1)N1CCN(c2ccccc2)CC1)C1CCCCC1 (configuration not stated) | i | 0.0% | ? | 20.6µM* | -2.6% | ?
